C2C12 statin = suppressors of statin myotoxicity in C2C12 myotubes, primary screen, cell-based, single point, plate reader; C2C12 myotubes + simvastatin, ATP luminescence, 48 h; scaled: DMSO 0, geranylgeraniol control 100; rescue of ATP level, % at 7.49 µM; hit rate 0.78% among 330,000; AID 602340, 2012;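 active = mean ATP rescue above about 67%, or every replicate alone reaching that limit, limit read from the data, passing the limit was not always enough; inconclusive = no clear call, values can overlap the other calls; inactive = mean under the limit and some replicate under it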;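 note: myotubes were challenged with 10 µM simvastatin during compound exposure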
GSIS activator = GLuc luminescence reporter in INS-1E cells, primary screen for activators of glucose-dependent secretion of insulin. hit rate 0.61% among 370,000. INS-1E GLuc reporter insulin secretion, 2-3 h. AID 743287, 2014. activation, % at 16.6 µM;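 active = lowest replicate activation of at least 40%, so every replicate reaches that level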
PAX8 reporter = inhibitors of PAX8-driven TPO luciferase reporter, primary screen, RMG-I cells, single concentration; SteadyGlo, 24 h; inhibition, % at 12.6 µM; hit rate 1.2% among 360,000; AID 652154, 2013;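 active = mean replicate inhibition at least 60% with every replicate also reaching 60%; inconclusive = only one of the two criteria is met; inactive = mean below 60% and not all replicates reaching 60%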;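 note: luciferase light reporting Pax8 driven TPO promoter activity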
HIV Env fusion = inhibitors of HIV-1 Env-driven cell-cell fusion, primary screen, HeLa-JRFL effector, CEM21 target cells, luciferase; inhibition, % at 12.3 µM; hit rate 1.1% among 360,000;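 active = mean replicate inhibition score of at least 50 and every replicate individually at or above 50; inconclusive = only one of the two criteria met; inactive = mean below 50 and not all replicates reaching 50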
miR122 inh = miR-122 Renilla sensor signal increase in Huh7, primary screen, miR-122 inhibitor project, cell-based, single point, plate reader; Huh7 miR-122 Renilla luciferase sensor, 48 h; neutral wells = 0, positive control = 100; activation (reporter increase), % at 12.5 µM; hit rate 0.3% among 340,000; AID 602342, 2012;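 active = mean replicate activation score at least 90 and every replicate individually at or above 90; inconclusive = only one of the two criteria met; inactive = neither criterion met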;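 note: higher luciferase means less miR-122 activity so hits act as miR-122 inhibitors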
EWS-Fli inh = EWS/Fli-driven NR0B1 reporter inhibitors, primary screen, A673 cells, NR0B1 luciferase, luminescence, MLPCN library; viability-normalised; inhibition, % at 12.6 µM; hit rate 0.67% among 350,000; AID 651661, 2012;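 active = mean inhibition of at least 50% after viability correction, with every replicate also passing that limit; inconclusive = mean reaches 50% but only one of two replicates passes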;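 note: firefly luciferase signal divided by Alamar Blue viability fluorescence both relative to DMSO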
Of the large screens only hits and unclear results are named; the others gave an inactive call; [ ] = remark or other dose. Sampled rows, rich in hits. Any-hit rate of the full collection: about 3.1%.

Cc1ccccc1S(=O)(=O)N1C[C@H](O)COC[C@H]2O[C@H](CC(=O)NCc3ccccc3Cl)CC[C@@H]21	none
CN(C)/C=C/C(=O)c1ccc(N2CCN(c3ncc(C(F)(F)F)cc3Cl)CC2)cc1	C2C12 statin 134 (no result: GSIS activator, PAX8 reporter, HIV Env fusion, EWS-Fli inh)
O=C(CSc1n[nH]c(=O)n1C1CC1)Nc1ccccc1	none
Cc1ccc(S(=O)(=O)Nc2ccc3c(c2)CC(=O)N([C@@H](C)CO)C[C@@H](C)[C@@H](CN(C)Cc2ccc(C(F)(F)F)cc2)O3)cc1	PAX8 reporter 62
Cc1ccc(NC(=O)O/N=C/c2c(C)nn(C(C)(C)C)c2C)cc1Cl	EWS-Fli inh 76 (no result: C2C12 statin)
Cc1cc(C)n(C(=O)c2cc3ccccc3c(=O)o2)n1	C2C12 statin 93.1 (no result: GSIS activator, PAX8 reporter, HIV Env fusion, EWS-Fli inh)
COc1ccc(C(=O)CSc2nnc(CNc3ccc(C)cc3C)o2)cc1	GSIS activator 59, HIV Env fusion inconclusive (no result: EWS-Fli inh)
CCc1ccc(CN2CCN(C(=O)c3ccco3)CC2)cc1	none
FC(F)(F)c1cccc(NC(=S)NCCc2ccccn2)c1	miR122 inh 249 (no result: GSIS activator, EWS-Fli inh)
O=C(C[C@@H]1CC[C@@H]2[C@H](COC[C@H](O)CN2Cc2ccc(F)cc2)O1)NCc1ccccc1Cl	none (no result: HIV Env fusion)
C[C@@H]1CN([C@@H](C)CO)C(=O)Cc2cc(NC(=O)C3CC3)ccc2O[C@H]1CN(C)CC1CC1	none
COc1ccc(CC(=O)Nc2cc(C)on2)cc1OC	C2C12 statin 111.3 (no result: GSIS activator, PAX8 reporter, HIV Env fusion, EWS-Fli inh)
Cc1noc(C)c1S(=O)(=O)Nc1ccc2c(c1)C(=O)N([C@H](C)CO)C[C@H](C)[C@H](CN(C)CC1CCCCC1)OCCCC[C@H](C)O2	none
C[C@@H]1CN([C@H](C)CO)C(=O)c2cc(NC(=O)Nc3ccc(F)cc3)ccc2O[C@@H](C)CCCCO[C@H]1CN(C)Cc1ccncc1	none
CN1CC(c2ccc(Cl)c(Cl)c2)[C@@]2(COc3ccccc3C2=O)[C@@]12C(=O)Nc1ccccc12 (some centres not stated)	HIV Env fusion 103 (no result: GSIS activator, PAX8 reporter, EWS-Fli inh)
C[C@H](CO)N1C[C@H](C)[C@@H](CN(C)Cc2ccc(Cl)c(Cl)c2)Oc2ccc(NS(C)(=O)=O)cc2CC1=O	C2C12 statin 92 (no result: EWS-Fli inh)
Cc1ccc(S(=O)(=O)N(C)C[C@@H]2OCCCC[C@H](C)Oc3ccc(NS(=O)(=O)c4ccc(Cl)cc4)cc3C(=O)N([C@H](C)CO)C[C@H]2C)cc1	PAX8 reporter 81
CC(C)c1ccc(S(=O)(=O)N2CCC(C(=O)NCc3ccco3)CC2)cc1	HIV Env fusion 56 (no result: PAX8 reporter)
O=C(C1CCC1)N1CC2(C1)[C@H](c1ccccc1)[C@@H](CO)N2Cc1cccnc1	none (no result: C2C12 statin, HIV Env fusion, miR122 inh)
C[C@H](CO)N1C[C@H](C)[C@@H](CN(C)C(=O)CN(C)C)Oc2cc(C#Cc3ccc(F)cc3)ccc2S1(=O)=O	none (no result: PAX8 reporter)
C[C@H]1CCCCO[C@@H](CN(C)C(=O)NC2CCCCC2)[C@@H](C)CN([C@@H](C)CO)C(=O)c2cc(NS(C)(=O)=O)ccc2O1	none
C[C@@H]1CN([C@@H](C)CO)C(=O)Cc2cc(NC(=O)Nc3cccc4ccccc34)ccc2O[C@@H]1CN(C)S(=O)(=O)c1ccc(Cl)cc1	C2C12 statin 94.8
CCc1ccc(CN2CCN(C(=O)c3cccc(OC)c3OC)CC2)cc1	C2C12 statin 91, HIV Env fusion 89 (no result: EWS-Fli inh)
C[C@H](CO)N1C[C@H](C)[C@H](CN(C)C(=O)Nc2ccc3c(c2)OCO3)Oc2ccc(NC(=O)Cc3ccccc3)cc2C1=O	none
CCNc1nc(NCC)nc(N(C)/N=C/c2ccco2)n1	GSIS activator 62
COC(=O)c1[nH]c2c(c1C)C(=O)CC(c1ccc(OC)c(OC)c1)C2 (configuration not stated)	none
CCOC(=O)c1cc2sccc2n1CC(=O)N1CCc2ccccc21	HIV Env fusion 62 (no result: PAX8 reporter, EWS-Fli inh)
COc1ccc(Cc2nnc(-c3ccccc3)o2)cc1	GSIS activator 46
C[C@H](CO)N1C[C@H](C)[C@H](CN(C)Cc2ccncc2)Oc2cc(-c3ccccc3)ccc2S1(=O)=O	none (no result: PAX8 reporter)
Cc1cccc(N2CCN(C(=O)CNC(=O)C3CCCCC3)CC2)c1C	HIV Env fusion 56
C[C@H](CO)N1C[C@H](C)[C@H](CN(C)CC2CC2)OCCCC[C@H](C)Oc2ccc(NS(=O)(=O)c3cn(C)cn3)cc2C1=O	none (no result: C2C12 statin, EWS-Fli inh)
COc1ccc([Si](C)(C)[C@@H]2[C@@H](CCO)O[C@]3(C(=O)N(Cc4ccc(N5CCOC5=O)cc4)c4ccccc43)[C@H]2C)cc1	PAX8 reporter 97, HIV Env fusion 57[16.7 µM] (no result: C2C12 statin, GSIS activator, miR122 inh)
Cc1ccc(S(=O)(=O)N[C@@H]2CC[C@H](CCn3cc(C4(O)CCCC4)nn3)O[C@@H]2CO)cc1	none (no result: miR122 inh)
C[C@@H]1CN([C@@H](C)CO)S(=O)(=O)c2ccc(C#Cc3ccc(F)cc3)cc2O[C@H]1CN(C)C(=O)CN(C)C	EWS-Fli inh 59 (no result: PAX8 reporter)
Cc1nnc2n1N=CC=C(c1ccccc1)S2	GSIS activator 41.4 (no result: EWS-Fli inh)
C[C@@H]1CN([C@@H](C)CO)C(=O)Cc2cc(NC(=O)NC3CCCCC3)ccc2O[C@@H]1CN(C)Cc1ccc(-c2ccccc2)cc1	PAX8 reporter 102
C[C@@H]1CN([C@@H](C)CO)C(=O)c2cc(C3=CCCCC3)cnc2O[C@@H]1CN(C)C(=O)c1cccnc1	none (no result: PAX8 reporter, miR122 inh)
CCc1ccccc1NC(=O)CCN1C(=O)c2ccccc2C1=O	C2C12 statin 133 (no result: GSIS activator, PAX8 reporter, HIV Env fusion, EWS-Fli inh)
O=C(CCS(=O)(=O)Cc1ccccc1)Nc1nnc(C(F)(F)F)s1	none
Cc1cccc(/C=C/C(=O)c2ccc([N+](=O)[O-])o2)c1	EWS-Fli inh 63 (no result: miR122 inh)
CCOC(=O)C1=C(CC)Nc2ccccc2N=C1NC(=O)c1oc2ccccc2c1C	PAX8 reporter 64 (no result: C2C12 statin, miR122 inh)
COc1cccc(-c2cnc3c(c2)C(=O)N([C@H](C)CO)C[C@H](C)[C@H](CN(C)C(=O)Nc2cccc4ccccc24)O3)c1	C2C12 statin inconclusive, HIV Env fusion 89.3[16.7 µM]

Bioassay records from PubChem.
